Test results published in PubChem BioAssay (NCATS).
Results filed as inconclusive are left out. Unmarked numbers belong to inactive results. Calls follow the shape of the dose curve; as a rule, active = well fitted inhibition curve with a large enough effect; inconclusive = small, poorly fitted or top-dose-only effect; inactive = no such curve, though single readings can be large or run the other way.

test: Primary qHTS for inhibitors of La Crosse Virus (LACV) - induced cell death in SH-SY5Y cells (AID 1508616); conditions: SH-SY5Y LACV cytopathicity rescue, ATP luminescence, 6 d; series mostly up to 4.29 µM; activity change: at the top concentration;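 also: top concentration of the series differs between compounds; 0% = infected DMSO wells and 100% = uninfected DMSO wells; higher means more rescue of cells from virus-induced death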
Method in brief: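 Screening measures cell viability in LACV-infected SH-SY5Y cultures. Compound was added before virus (0.01 MOI), and ATP was detected by luminescence 6 days later.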

Row | SMILES | activity change
1 | CC(=O)O[C@@H]1CC2C3CCc4cc(OC(=O)c5ccccc5)ccc4C3CCC2(C)[C@H]1OC(C)=O (some centres not stated) | 6.24%
2 | CN1C(CSCC(F)(F)F)Nc2cc(Cl)c(S(N)(=O)=O)cc2S1(=O)=O (configuration not stated) | 0.213%
3 | O=C(O)c1ccc(OCCN2CCCCC2)cc1 | -4.48%
4 | CC(=O)OC[C@H]1O[C@@H](OC(C)=O)[C@H](OC(C)=O)[C@@H]1OC(C)=O | -4.18%
5 | CC(=O)OCC(=O)[C@@]1(O)[C@H](OC(C)=O)C[C@H]2[C@@H]3CCC4=CC(=O)C=C[C@]4(C)[C@@]3(F)[C@@H](O)C[C@@]21C | 9.87%
6 | Cc1[nH]cnc1-c1ccc(Cl)cc1 | -10.2%
7 | O=P(O)(O)OCC(O)CO (configuration not stated) | -0.321%
8 | CN(C)CCCOC1(Cc2ccccc2)CCCCCC1 | -4.49%
9 | Cc1ccc(C(C)OC(=O)C2(C)CCC(C(=O)O)C2(C)C)cc1 (configuration not stated) | -6.17%
10 | COC(=O)CCCCC(CCSS/C(CCO)=C(\C)N(C=O)Cc1cnc(C)nc1N)SC(C)=O (configuration not stated) | -5.63%
11 | N#C/C(=C1/SC[C@@H](c2ccc(Cl)cc2Cl)S1)n1ccnc1 | 57.3%
12 | Cc1cnc(NS(=O)(=O)c2ccc(N)cc2)nc1 | 21.9%
13 | CCO[C@H](Cc1ccc(OCCc2ccc(OS(C)(=O)=O)cc2)cc1)C(=O)O | -1.9%
14 | OC[C@]1(O)OC[C@@H](O)[C@H](O)[C@@H]1O | -6.25%
15 | CO/N=C(\C(=O)O)c1csc(NC(=O)CCl)n1 | 13.7%
16 | CN(C)CCN1CCN(c2cccc(Cl)c2)C1=O | 16%
17 | CC(=O)c1ccc(O)c(C(N)=O)c1 | 21.9%
18 | CN1C(=O)c2ccccc2C1=O | 17.3% [at 8.54 µM]
19 | C=CCOc1cc(Cl)ccc1C(=O)NCCN(CC)CC | 9.1%

Row | SMILES | activity change
20 | CCN(CC)CC(=O)Oc1ccc(NC(C)=O)cc1 | 10.3%
21 | CCC(C(=O)OCCN1CCOC(c2ccccc2)C1C)c1ccccc1 (configuration not stated) | 9.28%
22 | CCn1ccc(NS(=O)(=O)c2ccc(N)cc2)nc1=O | 19.7%
23 | COC(=O)c1cc(S(N)(=O)=O)ccc1OC | 12%
24 | CCCCOC(=O)CCCCCCCCC(=O)OCCCC | -9.42%
25 | O=C1CC[C@H](C(=O)N2CCCCC2)N1 | 14.9%
26 | CCCC(=O)OCOC(=O)C1=C(C)NC(C)=C(C(=O)OC)C1c1cccc(Cl)c1Cl (configuration not stated) | 0.729%
27 | CC1(C)O[C@@H]2C[C@H]3[C@@H]4C[C@H](F)C5=CC(=O)C=C[C@]5(C)[C@@]4(F)[C@@H](O)C[C@]3(C)[C@]2(C(=O)CO)O1 | -5.3%
28 | CCOC(=O)Oc1ccc(CCNC(=O)[C@H](CCSC)NC(C)=O)cc1OC(=O)OCC | 6.23%
29 | NC(=O)COCCN1CCN(C(c2ccccc2)c2ccc(Cl)cc2)CC1 (configuration not stated) | -10.9%
30 | Nc1ncnc2c1ncn2Cc1c(F)cccc1Cl | 1.84%
31 | O=c1[nH]c(=O)n([C@H]2O[C@H](CO)[C@@H](O)[C@@H]2O)cc1/C=C\Br | 2.04%
32 | CCOC(=O)C(O)c1ccccc1 (configuration not stated) | -7.39%
33 | CCOc1ccccc1OCC1CNCCO1 (configuration not stated) | 14.9%
34 | C1=CC2C3C=CC(C3)C2C1 (configuration not stated) | 6.78% [at 8.54 µM]
35 | CC(C)=CCC/C(C)=C/CC/C(C)=C/CCC(=O)OC/C=C(\C)CCC=C(C)C | 2.68%
36 | O=C(O)CCCC[C@@H]1SC[C@@H]2NC(=O)N[C@@H]21 | -4.34%
37 | O=C(Oc1ccccc1)c1cccc(C(=O)Oc2ccccc2)c1 | 24.4% [at 9.63 µM]
